Screening data (PubChem BioAssay)
The list is not random: actives were taken first. Their share in the collection is about 1.6%.
KCNQ2 inh – blocks the rat KCNQ2 potassium channel; CHO-K1 KCNQ2, FluxOR thallium flux, 20 min; stronger effect = lower value; 310,000 tested, 1.1% active; B-score at 10 µM;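 active = fluorescence ratio B-score at most minus 3 library SDs, with starting brightness B-score within 2 library SDs, cut at about -5.5 in these data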
Target sequence (O88943 whole entry, looked up): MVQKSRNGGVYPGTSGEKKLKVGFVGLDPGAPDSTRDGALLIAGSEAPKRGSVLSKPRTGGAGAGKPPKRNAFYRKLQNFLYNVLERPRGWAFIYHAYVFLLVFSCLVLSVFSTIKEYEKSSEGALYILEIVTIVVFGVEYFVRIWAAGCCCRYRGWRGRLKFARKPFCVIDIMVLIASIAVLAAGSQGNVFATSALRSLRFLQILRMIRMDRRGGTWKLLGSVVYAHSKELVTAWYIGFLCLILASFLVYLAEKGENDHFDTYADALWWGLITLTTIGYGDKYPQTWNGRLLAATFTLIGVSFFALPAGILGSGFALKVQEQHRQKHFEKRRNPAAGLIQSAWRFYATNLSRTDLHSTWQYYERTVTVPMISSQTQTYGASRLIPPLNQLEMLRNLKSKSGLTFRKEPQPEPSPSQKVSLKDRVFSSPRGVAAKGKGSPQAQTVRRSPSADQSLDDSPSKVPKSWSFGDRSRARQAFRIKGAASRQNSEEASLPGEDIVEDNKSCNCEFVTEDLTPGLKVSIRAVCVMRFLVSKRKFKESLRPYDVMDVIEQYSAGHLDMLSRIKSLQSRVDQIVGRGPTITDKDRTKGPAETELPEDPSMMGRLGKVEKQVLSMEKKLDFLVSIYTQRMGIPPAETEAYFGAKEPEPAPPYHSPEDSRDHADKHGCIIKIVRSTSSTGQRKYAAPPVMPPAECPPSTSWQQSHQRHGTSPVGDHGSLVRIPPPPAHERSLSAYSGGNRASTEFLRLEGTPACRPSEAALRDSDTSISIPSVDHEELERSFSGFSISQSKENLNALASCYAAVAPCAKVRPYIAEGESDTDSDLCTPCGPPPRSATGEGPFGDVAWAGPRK
KCNQ2 enhance – potentiators of rat KCNQ2 potassium channel | B-score at 10 µM | CHO-K1 KCNQ2, FluxOR thallium flux fluorescence; stronger effect = higher value | O88943 | 310,000 tested, 0.54% active;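 active = fluorescence ratio B-score at least 3 SD of library B-scores, with initial fluorescence B-score within 3 of them, cut at about 5.3 in these data; same plate scores as AID 2156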;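 also: B-score of peak minus minimum over baseline fluorescence ratio after K+ and Tl+ stimulus; positive B-score means potentiation of KCNQ2 with more thallium influx and brighter signal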
Of the large screens only hits and unclear results are named; the others gave an inactive call.

O=C(COc1ccc(Br)cc1Cl)NC(=S)N1CCc2ccccc21	none
C#CCN(C)Cc1ccccc1	none (no result: KCNQ2 enhance)
CCC(C)/C=C/C1=CC2=C(Cl)C(=O)C3(C)OC(=O)C(C(=O)C(C)C(C)O)C3C2=CO1 (stereo unspecified)	none
CCn1c(SCC(=O)NC(=O)NCc2ccco2)nc2sc(C)c(C)c2c1=O	KCNQ2 enhance 6
CCCCCCCCCCn1c2c(c(=N)c3c1CCC3)CCC2	KCNQ2 enhance 32
Cc1ccc(C(=O)Nc2nc(-c3ccccc3)c(-c3ccccc3)o2)cc1	KCNQ2 enhance 8.4
O=C(NNC(=S)Nc1ccccc1)c1cc(-c2cccnc2)nc2ccccc12	KCNQ2 inh -6.1
Cc1ccc(S(=O)(=O)NC(CC(=O)O)c2cccs2)cc1 (stereo unspecified)	none
CSc1nnc(NC(=O)c2ccc(S(=O)(=O)N3CCOCC3)cc2)s1	none
O=C(N/N=C\c1ccco1)Nc1cccc(Cl)c1	KCNQ2 enhance 6
COC(=O)CSc1nc2c(c(-c3ccc(O)cc3)c1C#N)CCCC2	none (no result: KCNQ2 enhance)
Cc1nn2c(N3CCOCC3)cc(C(C)C)nc2c1-c1ccccc1	none (no result: KCNQ2 enhance)
CC(C)Cc1nc(N2CCN(C(=O)C(C)C)CC2)c(C#N)c2c1CCC2	KCNQ2 inh -6.45
CCCCCC[C@@H]([C@@H](C)O)n1cnc2c(N)ncnc21	none
O=c1cc(CN2CCc3ccccc32)c2ccc(O)cc2o1	none (no result: KCNQ2 enhance)
Cn1c(=O)c(C(=O)NCCc2ccccc2)c(O)c2ccccc21	none (no result: KCNQ2 enhance)
Cc1cc(O)c(S(=O)(=O)c2ccccc2)c(C)c1NS(=O)(=O)c1ccccc1	none
CC1CCC(NCCNC(=O)c2ccco2)CC1 (stereo unspecified)	none (no result: KCNQ2 enhance)
N#Cc1ccc(COC(=O)c2cnc(Cl)c(Cl)c2)cc1	none
Cc1ccc(S(=O)(=O)Cc2ccc(C(=O)N3CCN(c4cc(C)ccc4C)CC3)o2)cc1	none
CCOc1ccc2oc(C(=O)NC3CCN(Cc4ccccc4)CC3)c(C)c2c1	none
O=C(COc1cccc(Br)c1)NN=C1c2ccccc2-c2ccccc21	none (no result: KCNQ2 enhance)
COc1ccccc1OCCCOc1c(Cl)cc(C)cc1Cl	none
Cc1ccc(S(=O)(=O)Oc2ccccc2/C=N/NC(N)=S)cc1	none
O=[N+]([O-])c1cc(S(=O)(=O)NCCN2CCOCC2)ccc1Cl	none (no result: KCNQ2 enhance)
CCCc1nnc(SCC(=O)O)n1CC	none
CCOC(=O)COc1c(OC)cc(Cl)cc1C1Nc2ccccc2C(=O)N1c1ccc(F)cc1 (stereo unspecified)	none (no result: KCNQ2 enhance)
CC(NC(=O)[C@H](Cc1c[nH]c2ccccc12)NC(=O)[C@@H]1Cc2ccccc2CN1)c1ccccc1 (stereo partly specified)	KCNQ2 inh -5.89
Clc1ccc(SCc2cc(-c3ccc(Cl)cc3)on2)cc1	KCNQ2 inh -7.5
COc1cccc(CN(CC(=O)NCc2ccccc2)C(=O)c2csnn2)c1	none
Cc1ccccc1CSc1nnc2ccc(-c3ccncc3)nn12	none
Cc1c(Cl)c(=O)n2c(=O)c(Cl)c(C)n12	none (no result: KCNQ2 enhance)
Cc1ccc2nc(SCC(=O)c3cc(C)n(C)c3C)[nH]c2c1	none (no result: KCNQ2 enhance)
S=C(Nc1ccc2nccnc2c1)N1CCOCC1	none (no result: KCNQ2 enhance)
CCOC(=O)C[n+]1c(C)ccc2c1CCC2	none
CCN(CC)CCN(C(=O)c1ccc2c(c1)CCCC2)c1nc2c(C)cccc2s1	KCNQ2 inh -8.14
COc1ccccc1N1CCN(Cc2nc(N)nc(Nc3ccc(C)c(Cl)c3)n2)CC1	KCNQ2 enhance 8.9
Cc1cc(C)nc(N=Nc2c(O)n(Cc3ccc(Cl)cc3)c3ccccc23)n1	KCNQ2 inh -5.94
CC1CCc2sc(C(=O)NC(C)C3CCCO3)cc2C1 (stereo unspecified)	KCNQ2 inh -6.1
O=C(c1cn(-c2ccccc2)nc1-c1ccccc1)n1nnc2ccccc21	none (no result: KCNQ2 enhance)
Cc1ccc(OCCNC(=O)c2ccc3ccccc3n2)cc1	none (no result: KCNQ2 enhance)
Cc1ccc(CNCC(O)(c2ccccc2)c2ccc(Cl)cc2)cc1 (stereo unspecified)	KCNQ2 inh -6.4
Cc1cccc(NS(=O)(=O)c2cc(C(=O)OC(C)C(=O)NCc3ccc4c(c3)OCO4)ccc2C)c1 (stereo unspecified)	KCNQ2 inh -6.4
CC1(c2ccc([N+](=O)[O-])cc2)Nc2ccccc2S1 (stereo unspecified)	none (no result: KCNQ2 enhance)
O=C(C1=C[C@@H](C2CCCCC2)C[C@@H](OCc2ccc(CO)cc2)O1)N1CCN(Cc2ccccc2)CC1	KCNQ2 inh -6.5
COc1ccc(OC)c(NC(=O)CSc2ccc3nnc(-c4cccnc4)n3n2)c1	none
Cc1ccc(-c2nc3c(c(SCC(=O)N4CCOCC4)n2)COC(C)(C)C3)cc1	none (no result: KCNQ2 enhance)
CN(C)c1cccc(C(=O)NC2CCCc3ccccc32)c1 (stereo unspecified)	KCNQ2 inh -6.5
COC(=O)c1sccc1N/N=C/c1cccc(Oc2ccccc2)c1	none (no result: KCNQ2 enhance)
O=C(CN1C(=O)CSc2ncccc21)Nc1ccccc1F	none
OC1(c2ccc(Cl)cc2)CN(c2ccccc2)C2=[N+]1CCS2 (stereo unspecified)	KCNQ2 inh -7.15
CCn1c(CNc2cccc(Cl)c2)nnc1SCC(=O)OC1CCCCC1	none (no result: KCNQ2 enhance)
COc1ccc(NC(=O)Cc2c(Sc3ccccc3)c3ccccc3n2C)cc1	KCNQ2 inh -6.26
COc1ccccc1-n1c(=S)sc2c(=O)n(Cc3ccco3)c(SC)nc21	KCNQ2 inh -6.92
O=C(Nc1cccc(C(F)(F)F)c1)c1cccnc1N1CCN(c2ccccc2)CC1	KCNQ2 inh -7
CCN(Cc1ccccc1)C(=O)CCS(=O)(=O)c1ccc2c(c1)CCN2C(C)=O	none
O=C(NCc1ccccn1)c1cccc(NS(=O)(=O)c2cccc(F)c2)c1	none
CCOc1nc2cnccc2n(CC(=O)Nc2cccc(C)c2)c1=O	none
CCN(CC)C(=O)COc1ccc(-c2ccccc2)cc1	none
CC(=O)[C@@]1(O)[C@H](C)CC2C3CC=C4CC(OP(=O)(O)O)CC[C@]4(C)C3CC[C@@]21C (stereo partly specified)	none
COc1ccc(CCNC(=O)C2CCN(C(=O)c3ccc([N+](=O)[O-])cc3)CC2)cc1	none (no result: KCNQ2 enhance)
O=[N+]([O-])c1cccc(-n2nnnc2CN2CCCC2)c1	none
CC(C)CNC(=S)NC(=O)c1ccc([N+](=O)[O-])cc1	none
CC[C@@H](C(=O)[C@@H](C)[C@@H](O)[C@H](C)CCc1ccc(C)c(O)c1C(=O)O)[C@H]1O[C@](CC)([C@H]2CC[C@](O)(CC)[C@H](C)O2)C[C@@H]1C	KCNQ2 enhance 27
C=CCn1c(C)cc(C(=O)CSc2nc3ccccc3[nH]2)c1C	KCNQ2 inh -7.5
Cc1c(C(=O)OCC(=O)NCc2ccc3c(c2)OCO3)cccc1[N+](=O)[O-]	none (no result: KCNQ2 enhance)
COc1ccc(CCNC(=S)NC(=O)c2cccc([N+](=O)[O-])c2)cc1OC	none (no result: KCNQ2 enhance)
Cc1ccc(NC(=O)CN2CCOCC2)cc1C	none (no result: KCNQ2 enhance)
N#C/C(=C\c1ccc([N+](=O)[O-])cc1)C(=O)NCCCn1ccnc1	KCNQ2 inh -5.62
COc1ccc(C(=O)Nc2cc(OC)cc(OC)c2)cc1	none
CCN1CCN(Cc2ccc(NC(=O)c3ccc(C)c(NC(=O)C(=O)c4c[nH]c5ccccc45)c3)cc2C(F)(F)F)CC1	KCNQ2 inh -7.8
COc1ccccc1OCC(=O)NCCSCc1ccc(Cl)cc1	KCNQ2 inh -5.63
Cc1ccc(S(=O)(=O)N(C)S(=O)(=O)c2ccc(C#N)cc2)cc1	none (no result: KCNQ2 enhance)
O=C(Nc1cccc(Cl)c1)c1cccc(N2C(=O)C3CC=CCC3C2=O)c1 (stereo unspecified)	KCNQ2 inh -6
N=C1/C(=C\c2ccc(-c3cc(Cl)cc(Cl)c3)o2)C(=O)N=C2SC=C(c3ccccc3)N12	none
COc1ccc(NC(=O)c2csc3c2CCCC3)cc1	none (no result: KCNQ2 enhance)
